From PubChem
Rab9 promoter act: qHTS Assay for Rab9 Promoter Activators; Huh7 Rab9 promoter-luciferase reporter, luminescence, 24 h; Potency, µM (titrated, usually from 9.22 µM), without a hit: at the highest dose activation, negative = inhibition, actives largely listed as activators; 320,000 tested, 2.8% active; AID 485297, 2010; note: % of control where 0% means no effect; nearly all actives have a fitted effect of over 60% in size
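Cells were plated at 1500 per well in reduced-serum medium with 10% FBS and left 2 h. Compound in DMSO was then added for 24 h at 37 °C. Reporter signal was read by luminescence after 10 min with luciferase detection reagent.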
ELG1 genotox: qHTS screen for small molecules that induce genotoxicity in human embryonic kidney (HEK293T) cells expressing luciferase-tagged ELG1; HEK293T ELG1-luciferase reporter, luminescence, 16 h; Potency, µM (series often up to 46 µM), without a hit: at the highest dose activity change, positive = activation, usual class: activators; 330,000 tested, 1.3% active; AID 504466, 2011; note: % of control where 0% means no effect; nearly all actives have a fitted effect of over 60% in size
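Genotoxicity was scored as increased ELG1-luciferase reporter signal, measured by ONE-Glo luminescence (30 min, room temperature). Compound or vehicle exposure of the HEK293T reporter cells lasted 16 hr at 37°C.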
FLuc counter: qHTS profiling assay for firefly luciferase inhibitor/activator using purifed enzyme and Km concentrations of substrates (counterscreen for miR-21 project); Luciferin 4-monooxygenase (Photinus pyralis), P08659; purified FLuc, Km substrates, luminescence inhibition; Potency, µM (doses to about 57.5 µM), for the others: top-dose activity change, negative = inhibition, hits mostly inhibitors; 360,000 tested, 6.9% active;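 note: plate controls were vehicle for no effect and reference inhibitor for full effect; nearly all actives have a fitted effect of over 55% in size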
Target sequence (P08659 whole entry, looked up): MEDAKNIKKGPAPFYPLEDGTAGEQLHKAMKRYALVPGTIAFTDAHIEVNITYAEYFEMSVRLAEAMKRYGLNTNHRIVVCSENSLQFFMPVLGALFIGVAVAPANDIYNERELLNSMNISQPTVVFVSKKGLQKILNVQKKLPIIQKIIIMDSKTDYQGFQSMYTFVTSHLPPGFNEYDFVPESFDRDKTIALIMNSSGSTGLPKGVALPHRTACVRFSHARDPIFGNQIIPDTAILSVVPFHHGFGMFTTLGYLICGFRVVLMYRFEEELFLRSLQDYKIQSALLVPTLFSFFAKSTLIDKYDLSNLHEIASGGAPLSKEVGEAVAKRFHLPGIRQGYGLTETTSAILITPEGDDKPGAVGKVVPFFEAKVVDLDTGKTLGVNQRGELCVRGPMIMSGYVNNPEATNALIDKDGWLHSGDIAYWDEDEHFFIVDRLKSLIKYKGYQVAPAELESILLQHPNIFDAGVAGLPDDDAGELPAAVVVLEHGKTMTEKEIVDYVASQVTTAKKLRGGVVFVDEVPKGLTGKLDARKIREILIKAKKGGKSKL
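Biochemical qHTS of compounds, final roughly 60 µM downward over six points, against 10 nM purified firefly luciferase using Km concentrations of substrates (10 uM D-luciferin, 10 uM ATP) in Tris acetate pH 7.5 buffer; luminescence output.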
NPC1 prom act: qHTS Assay for NPC1 Promoter Activators; Huh7 NPC1 promoter luciferase reporter, 24 h; 320,000 tested, 2.4% active; Potency, µM (series often up to 9.22 µM), without a hit: top-dose activation, most hits filed as activators; note: % of control where 0% means no effect; nearly all actives have a fitted effect of over 60% in size
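Readout is luciferase luminescence, reflecting NPC1 promoter activation in stably transfected Huh7 cells after 24 h compound exposure at 37 °C in reduced-serum medium with 10% FBS.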
SMN2 splice enh: qHTS Assay for Enhancers of SMN2 Splice Variant Expression; AID 1458, 2008; HEK293 SMN2-luciferase splicing reporter, luminescence, 30-36 h; Potency, µM (top dose mostly 46.1 µM), inactives show at the highest dose activity change, positive = activation, usual class: activators; 210,000 tested, 2.8% active; note: % of control where 0% means no effect; nearly all actives have a fitted effect of over 55% in size
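HEK293 cells carry an SMN2 minigene-luciferase reporter in which exon 7 inclusion puts luciferase in frame. Cells were seeded at 2000 cells/well, attached for 10-12 hours, then exposed to compounds for 30-36 hours at 37C before ONE-Glo luminescence.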
p53 reactivation: qHTS assay for re-activators of p53 using a Luc reporter; H1299 p53-A138V BP100-luciferase reporter, luminescence, 24 h; Potency, µM (titrated, usually from 92.2 µM), for the others: top-dose activity change, positive = activation, most hits filed as activators; 320,000 tested, 0.063% active; AID 504706, 2011; note: % of control where 0% means no effect; nearly all actives have a fitted effect of over 45% in size
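p53-null H1299 cells stably carrying temperature-sensitive p53-A138V and a BP100-luciferase reporter were pinned with compounds (4-point, 1:5 series) and held 24 hrs at 37 deg C. Luminescence was read 10 min after detection reagent.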
* = called active by the depositor; ? = inconclusive; · = no result shown; [ ] = another dose, or the depositor's remark. Compounds with a hit are over-represented: about 7.4% of the library has one in this group of screens. Calls come from the whole dose curve; as a rule, active = well fitted curve in the direction sought with a large enough effect; inconclusive = small, poorly fitted or top-dose-only effect, or another doubt; inactive = no such curve, though single readings can be large; an effect the other way counts as inactive or inconclusive. Potency is the fitted concentration of half-maximal effect.

SMILES	Rab9 promoter act	ELG1 genotox	FLuc counter	NPC1 prom act	SMN2 splice enh	p53 reactivation
CC(C)(C)n1cnc2cc(NCc3cccs3)ccc21	?	19.9%	12µM*	?	8.91µM*	24.8%
Cc1ccc(CNc2nc3nc(C)c(Cl)c(C)n3n2)cc1	·	·	·	·	15.2%	·
O=C(NC(=S)Nc1ccccc1[N+](=O)[O-])c1ccccc1	?	-7.3%	?	?	·	?
NS(=O)(=O)c1ccc(CCNC(=O)COC(=O)c2nc(Cl)ccc2Cl)cc1	-1.4%	-0.1%	·	0.9%	·	7.2%
O=C(NC(=S)N1CCOCC1)c1cn(-c2ccccc2)nc1-c1ccccc1	1.3%	-7.6%	16.9µM*	-0.4%	·	31.0%
Cc1ccc(NC(=O)CSc2nnc(NC(=O)NC3CCCCC3)s2)cc1	·	·	0.953µM*	·	·	·
Cc1ccc(OCC(=O)N(Cc2ccco2)Cc2ccc(C)o2)cc1	·	·	-12.8%	·	-9.8%	·
O=C(COc1ccccc1[N+](=O)[O-])Nc1cc(-c2nc3cc(Cl)ccc3o2)ccc1Cl	·	·	-3.2%	·	10.3%	·
NC(=O)C1CC(=O)N(c2ccc(OCc3ccc(F)cc3)cc2)C1 (centres undefined)	?	18.3µM*	?	2.51µM*	·	·
Cc1ccc(OCc2nnc(-c3ccccc3)o2)cc1	·	·	16.9µM*	·	24.8%	·
O=c1c2ccccc2nc2ccc(NCc3cccs3)nn12	1.58µM*	-20.1%	8.49µM*	3.55µM*	15.8µM*	29.3%
CC(C)CC(=O)Nc1ccc2oc(-c3cccnc3)nc2c1	?	?	13.5µM*	?	?	?
Cc1c(C(=O)NCc2cccnc2)sc2nc(-c3ccc(F)cc3)cn12	16.4%	?	19µM*	25.3%	-78.3%	-5.0%
Cc1ccc(Nc2nc(-c3ccccc3)cs2)nc1	0.562µM*	0.326µM*	0.379µM*	0.447µM*	·	·
COc1ccc(O)c(-c2cc(-c3ccccc3Cl)[nH]n2)c1	24.3%	?	10.7µM*	24.0%	·	15.4%
COc1ccc(NC(=O)c2ccccc2NC(=O)C2CCCO2)cc1 (centres undefined)	?	?	-10.1%	25.7%	20µM*	1.6%
Cc1ccc(Nc2cc(-n3cccn3)ncn2)c(C)c1	2.51µM*	7.31µM*	10.7µM*	3.55µM*	23.8%	?
CCOc1ccccc1NC(=O)CCCc1nc(-c2ccccc2Cl)no1	·	·	-10.7%	·	6.8%	·
COc1ccc(NC(=O)Cn2c(CCC(=O)O)ccc2-c2ccccc2)cc1Cl	·	·	-15.6%	·	4.9%	·
COC(=O)c1cc(-c2cccs2)[nH]n1	-8.2%	7.7%	-11.8%	3.0%	-1.8%	-5.3%
Cc1cccc(C)c1NC(=O)CSCc1cnn(-c2ccccc2)c1-n1cccc1	·	·	-10.0%	·	·	·
Cc1ccc(Nc2c(-c3ccc(N(C)C)cc3)nc3ccccn23)cc1	·	·	7.57µM*	·	14.6%	·
CC(C)Cn1nc(NC(=O)c2cccc(Cl)c2)c2cc3ccccc3nc21	·	·	-5.3%	·	-1.1%	·
O=C(COC(=O)c1ccco1)NCc1ccccc1Cl	1.2%	3.7%	26.9µM*	7.1%	0.0%	-0.1%
COc1ccc(OC)c(-c2cc(C(=O)N3CCN(c4ccccc4)CC3)no2)c1	-1.0%	-5.2%	7.6%	-5.0%	-1.2%	-5.9%
SMILES	Rab9 promoter act	ELG1 genotox	FLuc counter	NPC1 prom act	SMN2 splice enh	p53 reactivation
O=C1CC(c2ccco2)Sc2nc3ccccc3n21 (centres undefined)	-2.9%	?	12µM*	-0.8%	11.5%	?
COc1cc2c(C#N)c(N3CCc4ccccc4C3)nc(N)c2c(N)n1	0.0%	13.3%	21.3µM*	9.8%	27.3%	2.5%
Cc1nn(-c2ccccc2)c(N)c1N=O	-2.7%	7.1%	5.2%	-3.7%	·	2.4%
Cn1/c(=N/N=C/c2ccc(N3CCOCC3)cc2)sc2ccccc21	29.6%	12.6%	3.01µM*	?	26.3%	12.2%
Cc1cc(C(=O)CSc2nnc(-c3ccncc3)n2-c2ccccc2)c(C)n1C	-5.7%	-3.4%	-5.9%	-2.2%	-10.8%	-0.5%
O=C(Cc1ccccc1)Nc1ccc(C(=O)Nc2ccc(O)cc2)cc1	2.7%	-4.7%	2.7%	-5.2%	·	-1.1%
CCCCNC1=CC(=O)C(=O)c2ccccc21	11.2%	4.1%	?	5.6%	·	4.2%
COC(=O)CC1C(C)(C)C(OC(C)=O)[C@@]2(O)C=C3C4CC(=O)OC(c5ccoc5)[C@]4(C)CCC3[C@@]1(C)C2=O (some centres undefined)	·	·	·	·	-3.0%	·
CCn1c(=O)cc(OCC(=O)NCc2ccccc2Cl)c2ccccc21	·	·	-12.5%	·	13.3%	·
CCc1ccc(NC(=O)c2n[nH]c(=O)c3ccccc23)cc1	2.51µM*	?	?	3.16µM*	·	6.7%
Cc1ccc(NC(=O)CNCc2cccs2)cc1Br	9.8%	5.7%	?	17.7%	·	9.4%
O=c1[nH]c2ccc(NCc3ccc(F)cc3)cc2[nH]1	14.5%	-5.8%	16.9µM*	13.6%	·	0.9%
COc1ccc(CCNC(=O)c2nc(-c3cccs3)no2)cc1OC	-2.3%	-5.2%	-1.8%	-6.1%	-42.0%	-6.0%
Cc1ccccc1Nc1ncnc2c1cnn2-c1ccccc1	?	8.2µM*	16.9µM*	?	11.2µM*	?
Cc1cc(C)c2nc(-n3nc(C)cc3N)cc(C)c2c1	?	?	1.2µM*	12.5%	11.2µM*	5.1%
CCN(C(=O)c1ccco1)c1nnc(-c2ccc(OC)cc2)s1	1.78µM*	?	0.953µM*	?	12.6µM*	?
CC1CCC(NC(=O)C(=O)Nc2ccc3c(c2)OCO3)CC1 (centres undefined)	0.708µM*	4.11µM*	7.57µM*	2µM*	·	?
COc1ccc(Nc2nc(OC)nc(OC)n2)cc1	11.4%	11.2%	-5.7%	-5.2%	·	1.7%
CCOC(=O)C1=C(O)c2ccccc2C(=O)/C1=C\c1ccc(C)cc1	13.7%	6.8%	6.75µM*	0.5%	-34.0%	-3.4%
COc1ccc(S(=O)(=O)N2CCN(C(=O)c3c(C)nn(-c4ccccc4)c3C)CC2)cc1	-2.0%	-0.1%	-1.4%	1.6%	·	2.9%
